The supplement of paper PMC10338343
± gives the standard deviation.

Key:
[1] = test system: MILI (PIWIL2) piRISC loaded with L1MC piRNA (26 nt); assay: pre-steady-state target cleavage rate (min^-1); guide: L1MC piRNA 5'p-UAACUAAAUACUAUGCAAGCUGUAGG; higher = faster piRNA-guided slicing of the target
Procedure, shortened: (§1)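 The pre-steady-state cleavage rate was obtained by Cleave-'n-Seq with a burst-and-steady-state fit. A transcribed, DNA-blocked target RNA library (0.1 nM) was mixed with 1 nM active affinity-purified piRISC carrying one synthetic guide, with or without 500 nM GTSF1 partner protein, in HEPES–potassium acetate buffer at 33 °C for 0–8 or 0–960 min. Uncleaved targets were sequenced and normalised to depth and to weakly complementary targets, with three trials pooled and k3 capped at 0.0001 min^-1.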

[2] = test system: EfPiwi piRISC loaded with L1MC piRNA (26 nt); assay: pre-steady-state target cleavage rate (min^-1); auxiliary factor: 500 nM Ephydatia muelleri Gtsf1; guide: L1MC piRNA 5'p-UAACUAAAUACUAUGCAAGCUGUAGG; MIWI and MILI are mouse PIWI proteins and EfPiwi is from a freshwater sponge; tags in brackets are library labels; higher = faster piRNA-guided slicing of the target
Procedure, shortened: as §1

[3] = auxiliary factor: 500 nM mouse GTSF1
[4] = auxiliary factor: none (no GTSF1)

Sequence | pre-steady-state target cleavage rate [1, 3] | pre-steady-state target cleavage rate [1, 4] | pre-steady-state target cleavage rate [2]
UCCUGGAUGUCCUUGCAUAGUAUUUAGUUG [g2:g19:cont:t1G] | 0.0765 ± 0.0096 | 0.00821 ± 0.002 | 0.00478 ± 0.0018
UCCUGGUACAGCUUGCAAAGUAAUUAGUUA | 0.207 ± 0.03 | 0.00414 ± 0.0027 | 0.00305 ± 0.0021
UCCUGGAACAGCUUGGUUAGUAUUUAGUUA | 0.213 ± 0.02 | 0.0126 ± 0.0037 | 0.0135 ± 0.005
UCCUGGUACAGCUUCAUAGUAUUUAGUUA | 0.209 ± 0.027 | 0.00866 ± 0.0031 | 0.0159 ± 0.0055
UCCUGGAUCACCUUGCAUAGUAUUUAGUUA | 0.234 ± 0.023 | 0.00706 ± 0.0023 | 0.018 ± 0.0063
UCCUCCUACAGCAAGCAUAGUAUUUAGUUA | 0.281 ± 0.014 | 0.00806 ± 0.0019 | 0.0493 ± 0.018
UCCUGCUACAGCUUGGCAUAGUAUUUAGUUA | 0.307 ± 0.051 | 0.00405 ± 0.0027 | 0.00928 ± 0.0031
UCCUGGAUCAGGUUGCAUAGAAUUUAGUUA | 0.0266 ± 0.0065 | 0.00431 ± 0.0021 | 0.00305 ± 0.0023
UCCUCCUACAGCUUGGAUAGUAUUUAGUAA | 0.208 ± 0.02 | 0.00459 ± 0.0023 | 0.00895 ± 0.0035
UCCUGGAUGUCCUUGCAUAGUAUUUAGUA | 0.0747 ± 0.012 | 0.00356 ± 0.0024 | 0.00759 ± 0.0039
UCCUGGAUCACCUUGCAAAGUAUUUAGUUA | 0.0687 ± 0.012 | 0.0045 ± 0.0025 | 0.00506 ± 0.0019
UCCUGGAUCAGCUGCAUAGUAUUUAGUUA | 0.25 ± 0.015 | 0.00821 ± 0.0027 | 0.0152 ± 0.0053
UCCUGGAUCAGCUUUGCAUAGUAUUUAGUUA | 0.297 ± 0.016 | 0.0075 ± 0.0028 | 0.103 ± 0.023
UCCUGGAUGAGGCUUGCAUAGUAUUUAGUUA | 0.186 ± 0.018 | 0.0125 ± 0.0036 | 0.0185 ± 0.0065
UCCUGCUAGACCUUGCAUAGUAUUUAGUUA | 0.171 ± 0.02 | 0.00811 ± 0.0031 | 0.00526 ± 0.0023
UCCUGGUACAGCUUUCAUAGUAUUUAGUUA | 0.22 ± 0.042 | 0.0103 ± 0.0032 | 0.00404 ± 0.0023
UCCUCCUACAGCUUGCAUAGUAAUUUGUUA | 0.111 ± 0.021 | 0.00269 ± 0.0026 | 0.00652 ± 0.0028
UCCUGCUACAGCUUGCAUAGUAAUUAGUUA | 0.271 ± 0.028 | 0.00539 ± 0.0023 | 0.0061 ± 0.0022
UCCUGGAUGUCCUUGCAUAGUCUUUAGUUA | 0.0269 ± 0.0075 | 0.00468 ± 0.0022 | 0.00326 ± 0.0014
UCCUCCUACACCUUGCAUUGUAUUUAGUUA | 0.184 ± 0.021 | 0.0078 ± 0.002 | 0.0139 ± 0.0056
UCCUGGAACAGGUUGCAAAGUAUUUAGUUA | 0.144 ± 0.013 | 0.00884 ± 0.003 | 0.0118 ± 0.0039
UCCUGCUUCAGCUUGCAUAGUAUUUUGUUA | 0.144 ± 0.025 | 0.00322 ± 0.0024 | 0.00635 ± 0.0022
UCCUGGAUCAGCUUAGCAUAGUAUUUAGUUA | 0.232 ± 0.018 | 0.00685 ± 0.0027 | 0.0874 ± 0.019
UCCUGCUACUGCUUGCAUAGUUUUUAGUUA | 0.0524 ± 0.011 | 0.00424 ± 0.0018 | 0.00399 ± 0.0017
UCCUGGAUCAGCAUGCUUAGUAUUUAGUUA | 0.189 ± 0.019 | 0.00777 ± 0.0024 | 0.0112 ± 0.0042
UCCUCCUACUGCUUGGAUAGUAUUUAGUUA | 0.223 ± 0.016 | 0.011 ± 0.0023 | 0.064 ± 0.012

Sequence | pre-steady-state target cleavage rate [1, 3] | pre-steady-state target cleavage rate [1, 4] | pre-steady-state target cleavage rate [2]
UCCUGGAACUGCUUGCAUAGUUUUUAGUUA | 0.0358 ± 0.0071 | 0.00455 ± 0.0018 | 0.00498 ± 0.0026
UCCUGGAUCAGCUCGCAUAGUAUUUAGUUA | 0.284 ± 0.019 | 0.00608 ± 0.0029 | 0.0549 ± 0.013
UCCUCCUACAGCCUUGCAUAGUAUUUAGUUA | 0.262 ± 0.019 | 0.0101 ± 0.0026 | 0.0222 ± 0.0079
UCCUGGAUCAGCAUUGCAUAGUAUUUAGUUA | 0.278 ± 0.024 | 0.0103 ± 0.0029 | 0.0605 ± 0.015
UCCUGGAACAGCUUGCAUAGUAUUAUGUUA | 0.105 ± 0.026 | 0.00259 ± 0.0025 | 0.00324 ± 0.0021
UCCUGGUAGAGCAUGCAUAGUAUUUAGUUA | 0.196 ± 0.018 | 0.0109 ± 0.0033 | 0.0134 ± 0.004
UCCUCCUACAGGCUUGCAUAGUAUUUAGUUA | 0.268 ± 0.019 | 0.00802 ± 0.0025 | 0.0234 ± 0.0078
UCCUGGUACACCUAGCAUAGUAUUUAGUUA | 0.201 ± 0.044 | 0.00696 ± 0.0032 | 0.00319 ± 0.0029
UCCUCCUACAGCUUGGAAAGUAUUUAGUUA | 0.141 ± 0.014 | 0.00715 ± 0.0023 | 0.0615 ± 0.013
UCCUGCAACAGCUUGGAUAGUAUUUAGUUA | 0.251 ± 0.011 | 0.00806 ± 0.0021 | 0.0256 ± 0.0066
UCCUGCUACAGCUUGACAUAGUAUUUAGUUA | 0.226 ± 0.018 | 0.00448 ± 0.0026 | 0.00916 ± 0.0026
UCCUGCUACAGCUUGCAUAGUAUUUAGUUUA | 0.308 ± 0.018 | 0.0118 ± 0.0032 | 0.0608 ± 0.016
UCCUGCUACAGCUCUGCAUAGUAUUUAGUUA | 0.25 ± 0.016 | 0.00983 ± 0.0027 | 0.0151 ± 0.0038
UCCUGGAUGUCCUUGCAUAGUAUUUAGUAUA | 0.191 ± 0.03 | 0.00617 ± 0.0026 | 0.00442 ± 0.0031
UCCUGGAUGAGUUGCAUAGUAUUUAGUUA | 0.108 ± 0.013 | 0.00501 ± 0.0019 | 0.00429 ± 0.002
UCCUCCUACAGCUGUGCAUAGUAUUUAGUUA | 0.321 ± 0.017 | 0.00714 ± 0.0025 | 0.0425 ± 0.015
UCCUGGAACAGGUUGCAUAGUAUUUAGUUA | 0.308 ± 0.018 | 0.0111 ± 0.0022 | 0.0388 ± 0.0088
UCCUGGAUCAGCUUGCAUUGUAUUAAGUUA | 0.142 ± 0.016 | 0.00356 ± 0.0025 | 0.00314 ± 0.0017
UCCUGGAUGUGCUUGCAUAGUGUUUAGUUA | 0.0653 ± 0.013 | 0.00396 ± 0.0032 | 0.0123 ± 0.0051
UCCUGGAUGAGCUUGCAUAGUAUUUAGUUG [g2:g21:cont:t1G] | 0.186 ± 0.019 | 0.00606 ± 0.0029 | 0.0161 ± 0.0043
UCCUCCAACAGGUUGCAUAGUAUUUAGUUA | 0.28 ± 0.011 | 0.00862 ± 0.0019 | 0.0491 ± 0.011
UCCUGCUACAGCCUUGCAUAGUAUUUAGUUA | 0.308 ± 0.025 | 0.00822 ± 0.0026 | 0.0116 ± 0.0041
UCCUCCUACACCUUGCAUAGUAUUUAGUAA | 0.226 ± 0.037 | 0.0033 ± 0.0026 | 0.00625 ± 0.003
UCCUGCUACAGCUUGCAGAGUAUUUAGUUA | 0.27 ± 0.028 | 0.00514 ± 0.002 | 0.006 ± 0.0022
UCCUGGAUGUGCUUGCCUAGUAUUUAGUUA | 0.0942 ± 0.011 | 0.012 ± 0.003 | 0.00934 ± 0.0027
